Measurements as given in the supplement of paper PMC11732987, “Enantioselective OTUD7B fragment discovery through chemoproteomics screening and high-throughput optimisation” (Communications Chemistry, 2025).

Assays:
Experiment in all cases: log2 ratio of Biotin-Ahx-Ub-VS probe labelling (fragment/DMSO); higher = less target engagement (more negative = stronger competition), active = hit call of the paper (q ≤ 0.05, log2 ratio ≤ -1)
Conditions in all cases: compound concentration: 200 uM; treatment time: 3 h
[1] = biological target: T1, USP19 (UniProt O94966)
T1 sequence (whole entry): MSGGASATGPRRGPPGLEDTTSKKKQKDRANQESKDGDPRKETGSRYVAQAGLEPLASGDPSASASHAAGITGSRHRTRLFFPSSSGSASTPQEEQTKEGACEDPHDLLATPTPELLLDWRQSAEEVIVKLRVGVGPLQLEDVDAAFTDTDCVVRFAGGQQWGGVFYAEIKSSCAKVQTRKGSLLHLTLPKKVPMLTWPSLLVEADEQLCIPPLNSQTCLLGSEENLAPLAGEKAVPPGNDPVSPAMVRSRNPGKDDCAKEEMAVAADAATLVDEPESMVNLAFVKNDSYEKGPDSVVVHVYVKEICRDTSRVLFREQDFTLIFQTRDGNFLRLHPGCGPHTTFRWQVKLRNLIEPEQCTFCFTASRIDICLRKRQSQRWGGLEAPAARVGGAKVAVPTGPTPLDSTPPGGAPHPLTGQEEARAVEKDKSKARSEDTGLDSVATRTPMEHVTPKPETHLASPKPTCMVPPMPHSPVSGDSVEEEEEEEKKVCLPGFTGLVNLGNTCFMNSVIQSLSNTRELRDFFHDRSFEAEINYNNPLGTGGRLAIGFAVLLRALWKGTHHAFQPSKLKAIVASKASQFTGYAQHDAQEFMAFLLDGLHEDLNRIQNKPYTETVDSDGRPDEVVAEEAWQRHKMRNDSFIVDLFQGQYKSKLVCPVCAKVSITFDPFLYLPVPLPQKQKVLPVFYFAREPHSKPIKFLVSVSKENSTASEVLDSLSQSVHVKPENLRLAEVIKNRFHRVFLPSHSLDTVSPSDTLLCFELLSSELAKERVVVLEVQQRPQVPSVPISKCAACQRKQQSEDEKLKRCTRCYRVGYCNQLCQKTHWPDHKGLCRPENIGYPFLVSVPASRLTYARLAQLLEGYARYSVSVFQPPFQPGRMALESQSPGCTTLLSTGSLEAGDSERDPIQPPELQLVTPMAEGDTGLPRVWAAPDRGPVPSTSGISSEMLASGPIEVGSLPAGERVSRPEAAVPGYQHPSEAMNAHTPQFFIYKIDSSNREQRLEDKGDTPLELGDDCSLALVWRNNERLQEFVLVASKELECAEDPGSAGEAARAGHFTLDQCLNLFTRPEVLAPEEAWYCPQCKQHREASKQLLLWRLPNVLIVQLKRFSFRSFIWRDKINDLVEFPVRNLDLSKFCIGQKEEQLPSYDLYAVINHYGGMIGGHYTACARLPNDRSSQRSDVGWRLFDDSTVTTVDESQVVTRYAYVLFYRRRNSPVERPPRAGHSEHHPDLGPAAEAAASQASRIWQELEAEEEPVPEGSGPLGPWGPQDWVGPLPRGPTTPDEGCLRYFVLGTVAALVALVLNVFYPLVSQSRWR
In short: (§1)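 The table lists average log2 ratios of fragment over vehicle, from an unpaired t-test on global-median-normalised Spectronaut label-free quantities. Proteins with ≥2 unique peptides were used. Samples were HEK293T lysate (495 µg) treated in triplicate with fragment at 200 µM or vehicle for 3 h, then with Biotin-Ahx-Ub-VS (0.5 µM final) for 1 h, with labelled DUBs NeutrAvidin-enriched and run by diaPASEF LC-MS/MS.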

[2] = biological target: T2, USP22 (UniProt Q9UPT9)
T2 sequence (whole entry): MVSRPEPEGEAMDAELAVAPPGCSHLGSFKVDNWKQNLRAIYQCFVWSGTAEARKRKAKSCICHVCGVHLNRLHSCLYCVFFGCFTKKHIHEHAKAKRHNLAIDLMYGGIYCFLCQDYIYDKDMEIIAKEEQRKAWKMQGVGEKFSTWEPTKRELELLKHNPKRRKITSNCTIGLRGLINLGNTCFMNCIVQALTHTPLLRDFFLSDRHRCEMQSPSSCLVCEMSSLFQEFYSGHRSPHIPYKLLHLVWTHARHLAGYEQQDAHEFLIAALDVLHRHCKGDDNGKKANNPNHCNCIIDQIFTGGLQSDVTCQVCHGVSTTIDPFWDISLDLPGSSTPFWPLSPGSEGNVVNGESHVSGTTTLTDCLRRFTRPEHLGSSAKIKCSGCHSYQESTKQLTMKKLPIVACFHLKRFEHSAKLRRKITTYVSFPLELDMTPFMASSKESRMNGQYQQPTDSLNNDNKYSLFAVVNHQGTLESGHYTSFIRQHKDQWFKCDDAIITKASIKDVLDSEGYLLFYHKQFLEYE
In short: as §1

[3] = biological target: USP24 (UniProt Q9UPU5)
In short: as §1

[4] = biological target: T3, USP25 (UniProt Q9UHP3)
T3 sequence (whole entry): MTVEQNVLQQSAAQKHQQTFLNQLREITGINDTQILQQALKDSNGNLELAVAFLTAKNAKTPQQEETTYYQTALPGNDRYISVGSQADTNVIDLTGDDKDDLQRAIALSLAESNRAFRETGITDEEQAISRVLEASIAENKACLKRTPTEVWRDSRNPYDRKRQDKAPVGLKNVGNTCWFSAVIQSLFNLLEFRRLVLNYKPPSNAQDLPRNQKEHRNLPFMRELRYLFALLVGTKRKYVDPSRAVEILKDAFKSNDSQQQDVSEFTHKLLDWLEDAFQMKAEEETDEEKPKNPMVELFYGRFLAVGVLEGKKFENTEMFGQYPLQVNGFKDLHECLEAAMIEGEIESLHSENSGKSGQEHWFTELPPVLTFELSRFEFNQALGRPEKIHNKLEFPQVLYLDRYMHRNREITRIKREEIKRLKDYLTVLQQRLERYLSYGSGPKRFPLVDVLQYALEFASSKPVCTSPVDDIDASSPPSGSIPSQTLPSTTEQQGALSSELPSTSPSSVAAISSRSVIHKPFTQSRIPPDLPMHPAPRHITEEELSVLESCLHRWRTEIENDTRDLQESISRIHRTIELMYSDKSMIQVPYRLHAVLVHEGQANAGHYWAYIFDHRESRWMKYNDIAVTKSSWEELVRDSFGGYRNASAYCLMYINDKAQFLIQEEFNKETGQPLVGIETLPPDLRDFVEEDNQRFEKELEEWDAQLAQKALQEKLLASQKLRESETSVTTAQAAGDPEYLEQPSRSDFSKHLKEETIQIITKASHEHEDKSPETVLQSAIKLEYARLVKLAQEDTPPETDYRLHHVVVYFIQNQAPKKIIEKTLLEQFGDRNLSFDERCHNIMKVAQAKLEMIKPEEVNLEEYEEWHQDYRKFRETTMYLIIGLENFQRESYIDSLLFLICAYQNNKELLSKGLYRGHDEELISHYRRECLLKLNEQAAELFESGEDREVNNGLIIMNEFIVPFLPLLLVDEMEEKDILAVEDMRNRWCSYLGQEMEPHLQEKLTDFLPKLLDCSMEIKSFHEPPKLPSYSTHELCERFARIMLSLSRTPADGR
In short: as §1

[5] = biological target: T4, USP28 (UniProt Q96RU2)
T4 sequence (whole entry): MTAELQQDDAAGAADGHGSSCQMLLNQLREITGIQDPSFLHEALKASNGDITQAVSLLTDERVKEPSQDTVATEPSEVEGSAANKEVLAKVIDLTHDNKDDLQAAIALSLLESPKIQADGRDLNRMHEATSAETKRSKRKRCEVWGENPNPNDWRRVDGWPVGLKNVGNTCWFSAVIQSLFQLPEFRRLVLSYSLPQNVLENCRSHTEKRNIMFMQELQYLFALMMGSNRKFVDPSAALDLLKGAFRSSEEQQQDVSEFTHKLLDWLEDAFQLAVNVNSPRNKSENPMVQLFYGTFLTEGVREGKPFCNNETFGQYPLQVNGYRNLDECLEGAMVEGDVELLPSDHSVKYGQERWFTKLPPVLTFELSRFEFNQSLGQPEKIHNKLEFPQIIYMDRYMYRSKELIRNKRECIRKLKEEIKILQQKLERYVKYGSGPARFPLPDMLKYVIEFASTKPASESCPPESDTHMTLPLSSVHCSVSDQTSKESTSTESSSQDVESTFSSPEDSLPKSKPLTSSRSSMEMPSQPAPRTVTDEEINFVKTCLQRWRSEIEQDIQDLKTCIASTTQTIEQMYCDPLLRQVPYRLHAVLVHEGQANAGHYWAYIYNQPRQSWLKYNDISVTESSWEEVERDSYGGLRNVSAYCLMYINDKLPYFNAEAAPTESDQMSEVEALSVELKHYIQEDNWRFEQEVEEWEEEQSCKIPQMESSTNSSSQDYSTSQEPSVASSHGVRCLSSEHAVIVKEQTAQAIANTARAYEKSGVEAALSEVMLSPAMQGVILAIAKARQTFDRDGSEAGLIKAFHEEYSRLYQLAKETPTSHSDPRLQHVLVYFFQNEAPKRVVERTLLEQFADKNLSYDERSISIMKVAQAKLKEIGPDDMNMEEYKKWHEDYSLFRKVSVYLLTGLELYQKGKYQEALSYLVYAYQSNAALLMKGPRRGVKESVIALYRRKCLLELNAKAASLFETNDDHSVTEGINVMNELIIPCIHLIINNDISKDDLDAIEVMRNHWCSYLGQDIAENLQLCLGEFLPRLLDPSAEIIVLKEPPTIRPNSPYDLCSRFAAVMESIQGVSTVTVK
In short: as §1

Measured: log2 ratio of Biotin-Ahx-Ub-VS probe labelling

USP24, sequence (Q9UPU5 whole entry): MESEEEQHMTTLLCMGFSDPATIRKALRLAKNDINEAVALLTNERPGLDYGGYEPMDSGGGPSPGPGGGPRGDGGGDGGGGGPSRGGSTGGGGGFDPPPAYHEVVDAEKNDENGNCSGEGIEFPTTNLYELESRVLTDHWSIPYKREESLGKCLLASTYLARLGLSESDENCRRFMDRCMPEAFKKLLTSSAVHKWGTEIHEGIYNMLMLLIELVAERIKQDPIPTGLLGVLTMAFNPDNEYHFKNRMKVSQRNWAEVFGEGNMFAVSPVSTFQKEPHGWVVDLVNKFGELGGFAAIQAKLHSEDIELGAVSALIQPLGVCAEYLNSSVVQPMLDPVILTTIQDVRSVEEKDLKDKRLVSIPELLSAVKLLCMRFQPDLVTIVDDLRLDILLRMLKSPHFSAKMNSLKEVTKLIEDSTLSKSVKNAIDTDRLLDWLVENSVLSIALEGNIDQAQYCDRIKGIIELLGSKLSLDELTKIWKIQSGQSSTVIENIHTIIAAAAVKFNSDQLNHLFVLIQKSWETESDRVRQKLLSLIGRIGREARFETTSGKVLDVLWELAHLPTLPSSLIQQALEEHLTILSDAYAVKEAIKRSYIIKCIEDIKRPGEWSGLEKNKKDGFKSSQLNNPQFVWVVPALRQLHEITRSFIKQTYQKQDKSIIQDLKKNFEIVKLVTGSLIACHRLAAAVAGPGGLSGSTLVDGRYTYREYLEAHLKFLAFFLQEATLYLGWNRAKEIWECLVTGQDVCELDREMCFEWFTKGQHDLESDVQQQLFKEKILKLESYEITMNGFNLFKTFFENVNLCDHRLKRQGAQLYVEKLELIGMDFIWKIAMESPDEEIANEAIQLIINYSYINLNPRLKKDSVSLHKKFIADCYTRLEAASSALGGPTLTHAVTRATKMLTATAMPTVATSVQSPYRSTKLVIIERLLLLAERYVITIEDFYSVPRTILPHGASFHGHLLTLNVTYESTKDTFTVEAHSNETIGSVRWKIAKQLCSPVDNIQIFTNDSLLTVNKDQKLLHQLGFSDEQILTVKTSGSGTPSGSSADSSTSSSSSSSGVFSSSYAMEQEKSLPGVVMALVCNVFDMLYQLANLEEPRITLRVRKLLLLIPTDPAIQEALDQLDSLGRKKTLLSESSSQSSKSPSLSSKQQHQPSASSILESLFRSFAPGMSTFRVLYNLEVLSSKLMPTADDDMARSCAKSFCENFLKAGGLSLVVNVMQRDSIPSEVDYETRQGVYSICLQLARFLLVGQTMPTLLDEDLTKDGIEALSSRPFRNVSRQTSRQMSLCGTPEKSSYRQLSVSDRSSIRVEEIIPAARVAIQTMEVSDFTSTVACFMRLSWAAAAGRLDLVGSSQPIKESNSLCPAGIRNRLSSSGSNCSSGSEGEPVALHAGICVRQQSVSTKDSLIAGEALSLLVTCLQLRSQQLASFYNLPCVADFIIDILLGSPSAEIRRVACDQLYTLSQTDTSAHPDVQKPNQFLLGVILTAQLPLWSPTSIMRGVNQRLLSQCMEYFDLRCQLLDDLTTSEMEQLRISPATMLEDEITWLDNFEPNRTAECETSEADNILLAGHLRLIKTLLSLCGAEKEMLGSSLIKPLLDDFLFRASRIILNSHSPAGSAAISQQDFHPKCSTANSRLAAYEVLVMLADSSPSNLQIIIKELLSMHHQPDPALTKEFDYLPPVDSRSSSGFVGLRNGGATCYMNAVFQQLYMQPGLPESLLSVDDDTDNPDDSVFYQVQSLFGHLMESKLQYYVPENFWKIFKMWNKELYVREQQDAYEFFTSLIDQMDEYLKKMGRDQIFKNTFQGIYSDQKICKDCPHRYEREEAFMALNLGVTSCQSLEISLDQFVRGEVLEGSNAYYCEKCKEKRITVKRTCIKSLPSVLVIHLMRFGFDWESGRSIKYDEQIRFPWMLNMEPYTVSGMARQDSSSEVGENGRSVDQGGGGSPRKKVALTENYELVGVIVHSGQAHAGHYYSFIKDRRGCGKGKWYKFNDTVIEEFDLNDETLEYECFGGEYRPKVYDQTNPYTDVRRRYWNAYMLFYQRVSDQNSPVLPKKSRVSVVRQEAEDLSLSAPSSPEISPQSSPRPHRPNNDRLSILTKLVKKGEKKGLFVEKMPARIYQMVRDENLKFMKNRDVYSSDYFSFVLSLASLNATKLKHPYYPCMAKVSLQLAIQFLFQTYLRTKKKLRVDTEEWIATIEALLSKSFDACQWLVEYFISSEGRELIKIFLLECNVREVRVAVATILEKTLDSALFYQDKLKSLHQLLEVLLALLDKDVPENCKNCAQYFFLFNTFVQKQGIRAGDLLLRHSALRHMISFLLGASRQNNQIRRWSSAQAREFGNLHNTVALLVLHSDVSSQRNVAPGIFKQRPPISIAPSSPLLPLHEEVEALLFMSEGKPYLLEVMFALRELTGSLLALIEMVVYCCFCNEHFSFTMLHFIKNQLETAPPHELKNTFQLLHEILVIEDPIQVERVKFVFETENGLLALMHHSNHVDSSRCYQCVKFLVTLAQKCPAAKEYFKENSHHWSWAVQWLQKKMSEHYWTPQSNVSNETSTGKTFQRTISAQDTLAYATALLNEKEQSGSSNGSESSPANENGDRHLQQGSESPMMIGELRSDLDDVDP

O=C(CCl)N1CCC[C@@H]1c1ccon1
inactive: [1] -0.377 | [2] -0.153 | [3] -0.653 | [4] -0.618 | [5] -0.64
